Source: PubChem (National Center for Advancing Translational Sciences (NCATS))
ELG1 repair inh: qHTS screen for small molecules that inhibit ELG1-dependent DNA repair in human embryonic kidney (HEK293T) cells expressing luciferase-tagged ELG1 | 330,000 tested, 2.3% active | Potency, µM (doses to about 46.1 µM), for the others: top-dose activity change, negative = inhibition, most hits filed as inhibitors | AID 504467, 2011 | HEK293T ELG1-luciferase reporter, luminescence, 16 h; DNA damage induced by 5-fluorouridine; further: potency means the concentration at half of the fitted maximal effect; nearly all actives have a fitted effect of over 55% in size
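Luminescence from the luciferase reporter, measured 30 min after ONE-Glo reagent at room temperature, was the read-out. Beforehand, 2,000 cells per well were exposed for 16 hr at 37 °C to 5-fluorouridine together with compound or vehicle.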
DT40 TDP1 CPT: qHTS for Inhibitors of human tyrosyl-DNA phosphodiesterase 1 (TDP1): qHTS in cells in presence of CPT; chicken DT40 Tdp1-/-;hTDP1 cells + 20 nM CPT, ATP luminescence, 48 h; Potency, µM (doses to about 46.2 µM), for inactives: at the highest dose activity change, negative = growth inhibition, actives largely listed as inhibitors; 420,000 tested, 12% active; further: potency means the concentration at half of the fitted maximal effect; nearly all actives have a fitted effect of over 55% in size
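Cell growth measured by CellTiter-Glo luminescence after a minimum 48 h, 37 C compound exposure with 20 nM CPT in Tdp1-knockout DT40 cells stably expressing hTDP1, seeded 400/well; qHTS titration format.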
TDP1 cell noCPT: qHTS for Inhibitors of human tyrosyl-DNA phosphodiesterase 1 (TDP1): qHTS in cells in absence of CPT | DT40 Tdp1-/- hTDP1 cells, no CPT, ATP luminescence, 48 h | Potency, µM (titrated, usually from 46.2 µM), inactives show at the top dose activity change, negative = growth inhibition, usual class: inhibitors | 420,000 tested, 15% active | AID 686978, 2013; further: potency means the concentration at half of the fitted maximal effect; nearly all actives have a fitted effect of over 55% in size
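Chicken DT40 Tdp1-/- cells stably complemented with human TDP1 were seeded at 400 cells/well with DMSO in place of 20 nM camptothecin. After compound pinning, cells grew at least 48 hr at 37 °C; viability read by CellTiter-Glo luminescence.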
RORgamma inh: qHTS for inhibitors of ROR gamma transcriptional activity; Drosophila S2 Gal4-RORgamma UAS-luciferase reporter, 20 h; Potency, µM (doses to about 53.6 µM), for the others: at the highest dose activity change, negative = inhibition, hits mostly inhibitors; AID 2551, 2010; 310,000 tested, 5.4% active; Nuclear receptor ROR-gamma (Mus musculus), P51450; further: potency means the concentration at half of the fitted maximal effect; nearly all actives have a fitted effect of over 60% in size
Target sequence (P51450 whole entry, looked up, the tested form may be a part): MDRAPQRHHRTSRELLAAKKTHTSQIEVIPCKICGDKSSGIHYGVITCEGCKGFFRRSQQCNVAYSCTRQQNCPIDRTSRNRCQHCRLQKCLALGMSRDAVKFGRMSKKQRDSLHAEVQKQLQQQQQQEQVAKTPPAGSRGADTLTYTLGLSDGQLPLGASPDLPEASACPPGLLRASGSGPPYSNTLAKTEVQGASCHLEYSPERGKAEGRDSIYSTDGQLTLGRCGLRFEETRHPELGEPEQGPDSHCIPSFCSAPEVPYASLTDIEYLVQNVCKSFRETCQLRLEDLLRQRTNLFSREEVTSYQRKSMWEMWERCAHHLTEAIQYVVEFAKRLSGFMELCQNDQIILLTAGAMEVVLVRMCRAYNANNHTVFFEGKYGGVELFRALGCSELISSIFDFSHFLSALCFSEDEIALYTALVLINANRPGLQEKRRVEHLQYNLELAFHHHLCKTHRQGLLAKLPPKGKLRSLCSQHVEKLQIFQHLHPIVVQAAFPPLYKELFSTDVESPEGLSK
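Schneider cells (Drosophila), stable Gal4 DBD–ROR gamma + UAS-luc; 1 hr cmpd preincubation; Cu2+ induction 700 uM final; 20 hr ambient; luminescence.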
VP16 counter: VP16 counterscreen qHTS for inhibitors of ROR gamma transcriptional activity; Drosophila S2 Gal4-VP16 UAS-luciferase, luminescence, 20 h; Potency, µM (doses to about 53.6 µM), without a hit: at the top dose activity, negative = inhibition, usual class: inhibitors; 310,000 tested, 3.5% active; AID 2546, 2010;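 further: Gal4-VP16 expression switched on by copper sulfate through the metallothionein promoter; potency means the concentration at half of the fitted maximal effect; nearly all actives have a fitted effect of over 50% in size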
IL-1B inflam inh: qHTS for Inhibitors of Inflammasome Signaling: IL-1-beta AlphaLISA Primary Screen; THP-1 LPS/ATP IL-1B secretion, AlphaLISA, 16 h; active compounds read low; activity change, % at 57.5 µM; 360,000 tested, 4.7% active; AID 743279, 2014; in the data active means activity change below about -50%; inconclusive means mostly about -30% to -49%
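THP-1 cells pretreated 1 hr with compounds (up to 57.5 uM final), then stimulated with LPS (250 ng/mL final) plus ATP (1.25 mM final); secreted IL-1B measured by AlphaLISA after 16 hr, decreased signal indicating inhibition.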
* hit, by the source's call; i = inactive; ? = inconclusive; / = not tested or not shown; [ ] = remark or other dose. In the library only some 21% were active in any assay of this set; here they are far more common. Unless noted, the call rests on the fitted dose curve; in most records, active means well fitted curve in the direction sought with a large enough effect; inconclusive means small, poorly fitted or top-dose-only effect, or another doubt; inactive means no such curve, though single readings can be large; an effect the other way counts as inactive or inconclusive. On the % scale 0 is the no-effect control and ±100 the full control effect.

SMILES | ELG1 repair inh | DT40 TDP1 CPT | TDP1 cell noCPT | RORgamma inh | VP16 counter | IL-1B inflam inh
O=S(=O)(/C=C/c1ccccc1)Nc1ccc2c(c1)OCO2 | -6% | 3% | -2% | 26% | -10% | -9
O=C(c1ccc(-c2ccc([N+](=O)[O-])cc2)o1)N1CCN(S(=O)(=O)c2cccs2)CC1 | ? | 16µM* | 3.7µM* | / | / | -7
CCCOc1cccc(C2c3c(oc4ccccc4c3=O)C(=O)N2c2nncs2)c1 (stereo unspecified) | / | 15µM* | ? | / | / | /
COc1cc(CNCc2ccccn2)ccc1OCc1ccc(Cl)c(Cl)c1 | ? | ? | ? | ? | 4% | -93*
Cc1cccc(NC(=O)CCC2CCN(C(=O)C3CC=CCC3)CC2)c1 (stereo unspecified) | -13% | 12µM* | 12µM* | 31% | -4% | i
O=C(N/N=C/c1cc2c(cc1Br)OCO2)c1cccnc1 | 5% | 5% | ? | -2% | 6% | ?
Cc1ccc(-n2nnc(-c3nc(-c4cccs4)no3)c2N)c(C)c1 | / | 4% | -26% | / | / | /
c1ccc(-c2nc(-c3cnc4ccccc4n3)cs2)cc1 | / | -41% | -19% | / | / | /
Cc1cccc(NC2=NC(C)(C)N=C(N)N2)c1 | ? | 0.46µM* | 0.16µM* | 12% | 4% | 42
COc1ccc(NC(=O)c2cc([N+](=O)[O-])ccc2N2CCCC2)cc1 | -3% | 4% | -5% | -18% | 6% | 7
COc1ccccc1-n1c(=O)c2c3c(sc2n(C)c1=O)CN(C(C)=O)CC3 | / | 13% | -3% | / | / | /
COc1ccc(S(=O)(=O)NCc2ccccn2)c(C)c1C | -7% | -14% | ? | ? | -4% | -11
CCC1CCCCN1CCCNC(=O)c1ccc(CS(=O)(=O)c2ccccc2C)o1 (stereo unspecified) | 15% | -13% | 16% | 9% | 6% | -1
COc1cc(NC(=O)[C@H]2O[C@@H](n3ccc(N)nc3=O)[C@H](O)[C@@H]2O)cc(OC)c1OC | / | 7% | 9% | / | / | -18
Oc1ccc(-c2cn3cc(C(F)(F)F)ccc3n2)cc1 | ? | ? | ? | 2.2µM* | 8.9µM* | -14
Cn1nc(C(C)(C)C)cc1NC(=O)C1(C)CCN1C(=O)c1ccccc1CCc1ccccc1 (stereo unspecified) | / | 18µM* | ? | / | / | -5
CN(C)c1nc2c(c(=O)n(C)c(=O)n2C)n1Cc1ccccc1 | -11% | -12% | -26% | 20% | -2% | 43
OC(c1ccccc1)c1nc(-c2cncnc2)cs1 (stereo unspecified) | / | 9% | -10% | / | / | 12
COc1ccccc1N(CC(=O)Nc1cccc(C(F)(F)F)c1)S(C)(=O)=O | 2% | 7% | -24% | 23% | 9% | -5
CCOc1cc(/C=N/NC(=O)c2ccc(CN3CCOCC3)cc2)ccc1OC | -8% | 3% | -24% | -9% | 0% | 0
CCOc1ccc(S(=O)(=O)N2CCN(CCNS(=O)(=O)c3ccc(C)cc3)CC2)cc1 | -13% | -7% | ? | / | / | ?
Nc1ccc2nc(-c3ccc(N)c(Cl)c3)[nH]c2c1 | 4% | 6.5µM* | 8.2µM* | -38% | ? | ?
O=C(NC1CCCC1)c1cn(C2CCCN(Cc3ccc4c(c3)OCCO4)C2)nn1 (stereo unspecified) | / | ? | 0% | / | / | /
COC1=CC(=O)C(C(=O)c2ccccc2)=CC1=O | / | ? | 5.8µM* | -30% | -20% | /
C=C1C(=O)C23C(O)C1CCC2C12CCCC(C)(COC(C)=O)C1C(O)C3(O)OC2 (stereo unspecified) | / | 1µM* | 0.73µM* | / | / | 0
SMILES | ELG1 repair inh | DT40 TDP1 CPT | TDP1 cell noCPT | RORgamma inh | VP16 counter | IL-1B inflam inh
Cc1ccc(CCNC(=O)c2cn(C)c3ccc(S(=O)(=O)N(C)C4CCCCC4)cc3c2=O)cc1 | / | 4% | -4% | / | / | /
Cc1ccc(N(C)S(=O)(=O)c2nnc(NC(=O)CC(C)C)s2)cc1 | / | 5% | -6% | / | / | /
O=C(Nc1cccc(F)c1)C1CCCN(C(=O)c2ccc(Cl)cc2)C1 (stereo unspecified) | -18% | 21µM* | 18µM* | / | / | -8
Fc1cccc(CCN2C(=S)NC[C@@H]2CC2CCCCC2)c1 | -2% | ? | ? | 2µM* | 6.3µM* | ?
Cc1nn(CC(=O)N2CCC(C)CC2)c(=O)c2cc3sccc3n12 | / | -14% | -28% | / | / | /
CC(C)(C)C1CCC(=NNc2nc3ccccc3[nH]2)CC1 (stereo unspecified) | -1% | -15% | ? | 18µM* | 7% | 75
O=C(CCCn1c(SCc2ccccc2F)nc2ccccc2c1=O)NCC1CCCO1 (stereo unspecified) | ? | -6% | ? | ? | 2% | -25
C/C(=C\c1ccccc1)C(=O)N1CCN(c2cccc(C(F)(F)F)c2)CC1 | 15% | 6% | -8% | -8%[10 µM] | -2% | -65*
COc1ccc(C(=O)N(C)CCCC2CCCC2)cc1OC1CCN(C(C)C)CC1 | -2% | ? | ? | -17% | -1% | ?
O=C(CC1C(=O)NCCN1C(=O)c1ccc(Cl)cc1)Nc1ccc(F)cc1 (stereo unspecified) | 3% | 1% | 11% | -19% | 6% | -3
Cc1sc(NC(=O)c2ccc(F)cc2)c(CN2CCCCCC2)c1C | ? | 13µM* | 13µM* | 1% | -4% | -28
COc1cccc(-c2nc(Oc3cc(C)cc(C)c3)c3ccccc3n2)c1O | ? | / | / | -3% | -12% | /
CCOC(=O)C1CCN(S(=O)(=O)CCNC(=O)c2ccccc2)CC1 | 9% | 15% | -2% | / | / | ?
Cc1cccc(C(=O)N2CCc3cc(-c4nc(NC(=O)CN5CCCC5)sc4C)ccc32)c1 | -18% | ? | ? | -18% | 0% | -10
Cc1cc(C)cc(S(=O)(=O)Nc2cccc(-c3ccc(N4CCOCC4)nn3)c2)c1 | / | ? | -29% | / | / | /
O=C(CSc1nnc(CNC(=O)c2cccs2)o1)c1ccc(Cl)cc1 | ? | 21µM* | ? | -3% | -9% | -58*
CCCS(=O)(=O)NC(=O)C1(C)CCN(C(=O)c2ccc(C(F)(F)F)cc2)C1 (stereo unspecified) | / | -19% | -13% | / | / | 14
